Screens deposited in PubChem by National Center for Advancing Translational Sciences (NCATS).
NPSR antagonist – neuropeptide S receptor (human) antagonism, cAMP | Q6W5P4 | CHO-NPSR cells, cAMP TR-FRET, antagonist mode | Potency, µM (doses to about 38.3 µM), inactives show at the top dose activity change, negative = inhibition, actives largely listed as inhibitors | 1% of 220,000 active | AID 1461; further: potency means the concentration at half of the fitted maximal effect; nearly all actives have a fitted effect of over 50% in size
IMPase inh – cell-permeable inhibitors of inositol monophosphatase (IMPase) | P97697 | CHO-M1 cells, IP1 accumulation, HTRF TR-FRET ratio | inhibition (IP1 accumulation), % at 46.1 µM | 120,000 tested, under 10 active | AID 901; active means well fitted curve in the direction sought with a large enough effect in the signal ratio, not every such curve was filed as active; inconclusive means small, poorly fitted or top-dose-only effect, or a change in a side signal; inactive means no such curve, though single readings can be large or run the other way; the % refers to the signal ratio;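 further: cells stimulated with carbachol in lithium chloride buffer; plate controls were DMSO basal wells for no effect and reference inhibitor wells for full effect; higher means more IMPase inhibition seen as more IP1 and lower FRET ratio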
Target sequence (P97697 whole entry, looked up): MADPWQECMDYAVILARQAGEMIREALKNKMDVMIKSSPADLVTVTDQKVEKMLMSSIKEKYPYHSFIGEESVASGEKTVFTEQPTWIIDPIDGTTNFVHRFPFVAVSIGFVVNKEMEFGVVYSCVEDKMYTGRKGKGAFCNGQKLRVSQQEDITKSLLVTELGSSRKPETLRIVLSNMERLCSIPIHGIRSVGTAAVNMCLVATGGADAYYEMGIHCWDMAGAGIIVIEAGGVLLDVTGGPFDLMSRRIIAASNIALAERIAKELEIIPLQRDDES
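CHO-M1, 2000 cells/well, cultured 16–30 h; cpd up to 46 uM; carbachol (50 uM solution, stimulation buffer w/ 50 mM LiCl, pH 7.4), 30 min 37C; IP-One TR-FRET, 10 min RT; Ex 320/Em 665, 620; Hill-fit AC50.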
ALOX12 inhib – blocks human 12-lipoxygenase activity | 0.12% of 150,000 active | purified 12-hLO, xylenol orange hydroperoxide absorbance | AID 1452 | Potency, µM (top dose mostly 57.1 µM), without a hit: top-dose activity change, negative = inhibition, actives largely listed as inhibitors | P18054; further: potency means the concentration at half of the fitted maximal effect; nearly all actives have a fitted effect of over 55% in size
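Xylenol orange chromogenic assay: hydroperoxide from 12hLO oxidises Fe(II), giving red-shifted Fe(III)-XO absorbance. Conditions: 150 nM enzyme, 40 uM arachidonic acid, 25 mM Hepes pH 7.0, 0.01% Triton X-100, 30 min, room temperature.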
HPGD block – blocks human HPGD enzyme activity; 4.3% of 150,000 active; Potency, µM, for inactives: at the top dose activity change, negative = inhibition, most hits filed as inhibitors; purified HPGD, NADH fluorescence kinetic, PGE2 substrate; AID 894; active means well fitted inhibition curve with a large enough effect, not every such curve was filed as active; inconclusive means small, poorly fitted or top-dose-only effect, or another doubt; inactive means no such curve, though single readings can be large or run the other way; further: potency means the concentration at half of the fitted maximal effect
Target sequence (P15428 whole entry, looked up): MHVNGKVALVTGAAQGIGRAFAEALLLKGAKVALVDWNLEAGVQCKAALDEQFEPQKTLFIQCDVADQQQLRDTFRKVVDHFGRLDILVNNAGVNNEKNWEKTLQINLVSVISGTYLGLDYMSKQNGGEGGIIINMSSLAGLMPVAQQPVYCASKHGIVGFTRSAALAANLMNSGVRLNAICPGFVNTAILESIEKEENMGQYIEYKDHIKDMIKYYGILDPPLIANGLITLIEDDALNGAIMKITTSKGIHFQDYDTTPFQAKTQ
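NADH formation kinetics: reaction with 30 uM PGE2 and 1 mM NAD+ (final), 20 nM enzyme, Tris-HCl pH 8 with Tween 20, after 15 min compound preincubation at room temperature. Fluorescence change, last versus first of five reads.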
ALDH1A1 block – inhibitors of human aldehyde dehydrogenase 1A1. P00352. Purified ALDH1A1, NADH fluorescence, propionaldehyde substrate. Potency, µM (doses to about 75.3 µM), for the others: top-dose activity, negative = inhibition, most hits filed as inhibitors. 7.3% of 220,000 active. AID 1030; active means well fitted inhibition curve with a large enough effect, not every such curve was filed as active; inconclusive means small, poorly fitted or top-dose-only effect, or another doubt; inactive means no such curve, though single readings can be large or run the other way;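 further: potency means the concentration at half of the fitted maximal effect; plate controls were no enzyme wells and a reference inhibitor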
IMPase Li cell – cell-permeable IMPase inhibitors with lithium potentiation. CHO-M1 cells, IP1 TR-FRET (IP-One), carbachol + lithium. Potency, µM (highest dose often 59.4 µM), for inactives: top-dose activity, negative = IMPase inhibition, hits mostly inhibitors. 0.35% of 210,000 active. AID 1457;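 further: IP1 builds up when IMPase is blocked and the TR-FRET signal falls; potency means the concentration at half of the fitted maximal effect; plate controls were basal vehicle for no effect and high inhibitor control for full effect; nearly all actives have a fitted effect of over 50% in size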
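CHO-M1, 2000 cells/well, 16–30 h culture; cpd + low Li+, 30 min 37C; lysis with d2-IP1/Eu-anti-IP1 Ab, 10 min RT; TR-FRET 665/620 ratio and 620 channel; AC50 via Hill.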
* hit, by the source's call; u = inconclusive; x = not tested or not shown; [ ] = remark or other dose. The list is not random: actives were taken first. Their share in the collection is about 8.9%. Unless noted, the call rests on the fitted dose curve; in most records, active means well fitted curve in the direction sought with a large enough effect; inconclusive means small, poorly fitted or top-dose-only effect, or another doubt; inactive means no such curve, though single readings can be large; an effect the other way counts as inactive or inconclusive. Unless noted, on the % scale 0 is the no-effect control and ±100 the full control effect.

SMILES | NPSR antagonist | IMPase inh | ALOX12 inhib | HPGD block | ALDH1A1 block | IMPase Li cell
CNS(=O)(=O)c1ccc(N=Cc2c(C)[nH]n(-c3ccc(C)cc3C)c2=O)cc1 | -4% | x | x | x | 4% | -1%
CC(=O)c1ccc(-n2c(SCC(=O)c3c[nH]c4ccccc34)nc3ccccc3c2=O)cc1 | -4% | u | 2% | 28µM* | 17% | -23%
Cc1ccc(S(=O)(=O)NC(CN2CCOCC2)=NCCNS(=O)(=O)c2ccccc2)cc1 | -13%[46.1 µM] | -4 | 1% | -13% | 2.5µM* | 7%
Cc1nn(C)cc1/C=C/C(=O)c1ccccc1 | -9%[46.1 µM] | 2 | 4% | -11% | -13% | 30%[38.3 µM]
COc1ccc(OCC(=O)Nc2cc(-c3nn(C)c(=O)c4ccccc34)ccc2OC)cc1 | u | 8 | -9% | u | u | 7.9µM*
CCOc1ccc(C(=O)NC(=S)Nc2ccc(N3CCCCC3)cc2)cc1[N+](=O)[O-] | 10% | x | -1% | 32µM* | 11µM* | 5%
CN(C)c1ccc(CNC(=O)[C@@]2(C)C=C[C@@H](Cc3ccccc3)N2C)cc1 | x | x | -5% | -15% | 20µM* | -8%
O=C(COC(=O)c1ccc(NS(=O)(=O)c2cccs2)cc1)Nc1nc2c(F)c(F)c(F)cc2s1 | -14% | x | x | x | 0% | 2%
CNC(=O)CSCc1c(F)cccc1Cl | 4%[46.1 µM] | x | -2% | 5% | 0% | -2%
COC(=O)c1[nH]c2ccccc2c1NC(=O)CCN1CCSCC1 | -4%[46.1 µM] | 6 | -4% | -18% | -4% | 15%[38.3 µM]
Cc1ccc(CSCCNS(=O)(=O)c2ccc(C)cc2)cc1 | 6% | x | -23% | -8% | 10µM* | 13%
Cc1cccc(-n2c(C)cc(C=C3C(=O)c4ccccc4C3=O)c2C)c1 | u | 11 | -21% | -14% | 1.6µM* | 7%[38.3 µM]
O=C(Nc1ccc(O)c2c(=O)cc(-c3ccccc3Cl)oc12)c1ccc(Br)cc1 | x | x | -11%[0.00818 µM] | 1.1µM* | -6% | -1%
COc1ccc(-n2c(=O)c3c(C)c(C)sc3n(Cc3cccc(F)c3)c2=O)c(OC)c1 | -51% | x | x | x | 5% | 11%
CC(C)N1CCC(=NNc2ccc(S(=O)(=O)N3CCOCC3)cc2[N+](=O)[O-])CC1 | 10% | x | 1% | -8% | 28µM* | 3%
O=c1c2c3c(sc2n(CCN2CCOCC2)c(=O)n1Cc1ccco1)CCCCC3 | -51%[46.1 µM] | 2 | -18% | -14% | 7.9µM* | 14%[38.3 µM]
CCNc1ccccc(-c2ccc3ccccc3n2)c1=O | -13% | x | -2% | -7% | 0% | 7%
CC(C)NC(=O)/C(C#N)=C/c1cccc(NC(=O)c2ccccc2Cl)c1 | -2% | x | -5% | -23% | 14µM* | 4%
O=C(/C=C/c1cccc(Cl)c1)Nc1ncccn1 | 6% | -4 | 3% | -16% | -6% | -6%
COc1ccc(-c2c(N)nnc3c2[nH]c2ccccc23)cc1OC | -7%[46.1 µM] | -7 | -5% | x | -7% | x
CC(OC(=O)c1cccs1)C(=O)NCc1ccccc1 (centres undefined) | -4%[46.1 µM] | 6 | -2% | -5% | 5% | -5%[38.3 µM]
O=C(Cc1ccccc1)NNC(=O)Nc1ccc(Cl)c(Cl)c1 | 3% | 7 | 2% | -2% | 4% | -1%
COCCN(C(=O)Cc1cccs1)C(C(=O)NCc1ccc(OC)cc1)c1ccc(OC)cc1 (centres undefined) | -13%[46.1 µM] | 9[1.84 µM] | -2% | -15% | 2.2µM* | 27%[38.3 µM]
CCOC(=O)N1CCC(NC(=O)CC(NS(=O)(=O)c2ccc(C)cc2)c2ccco2)CC1 (centres undefined) | -6%[46.1 µM] | -1 | -4% | -3% | -13% | 16%[38.3 µM]
Nn1cc(-c2ccccc2)nc1SCC(=O)NCC(F)(F)F | 9% | x | x | x | 3% | -3%
SMILES | NPSR antagonist | IMPase inh | ALOX12 inhib | HPGD block | ALDH1A1 block | IMPase Li cell
O=C(Nc1cccnc1)c1cc(-c2ccco2)on1 | -1%[46.1 µM] | -3 | 1% | -14% | -13% | -5%[38.3 µM]
COc1cc(Br)cc2cc(C(=O)N3CCCCC3C)c(=O)oc12 (centres undefined) | -10%[46.1 µM] | 4 | -4% | 13µM* | u | 16%[38.3 µM]
CCOc1ccc(OCc2cccc(C(=O)N3CCCCCC3)c2)cc1 | -29% | x | x | x | 35µM* | 6%
O=C1c2ccccc2C(=O)N1CCCCN(C(=O)c1ccc(Cl)s1)c1ccc(Cl)cc1 | -48% | x | -1% | -17% | 4.5µM* | 18%
CSc1ccccc1NC(=O)c1ccc([N+](=O)[O-])cc1 | 1% | x | x | x | 14µM* | 11%
CCn1c(SCC(=O)c2ccccc2)nc2ccccc2c1=O | -25% | x | x | x | 16µM* | 20%
O=C1SC(SC(=Nc2ccccc2)Nc2ccccc2)C(=O)N1c1ccccc1 (centres undefined) | -1% | x | 0% | -12% | 25µM* | -1%
COc1ccc(-c2nnc(NC(=O)C(C)C)s2)c(OC)c1 | 12%[46.1 µM] | u | 3% | u | u | 13µM*
O=C(O/N=C\c1ccc(N2CCCCC2)c([N+](=O)[O-])c1)c1ccc(Cl)cc1Cl | -19%[46.1 µM] | 10 | 6% | -6% | u | 3%[38.3 µM]
CCc1nc2c(sc3nc4c(cc32)COC(C)(C)C4)c(=O)n1Cc1ccco1 | u | -3 | -10% | -27% | 2.5µM* | 39%[38.3 µM]
COC(=O)C/C=C\[C@@H](C)[C@@H](/C=N\O[C@@H](C)c1cn([C@H](CO)Cc2ccccc2)nn1)OC | x | x | x | x | 2%[13.5 µM] | x
Cn1c(=O)[nH]c(=O)c2c1nc(Sc1ccccc1)n2CCc1ccccc1 | 7%[46.1 µM] | 1 | -1% | -8% | 10% | 9%[38.3 µM]
O=C(c1cn[nH]c1)c1cc(F)ccc1O | -13%[46.1 µM] | 5 | 3% | -20% | u | -13%[38.3 µM]
CCOc1cc(/C=C2/C(=N)N3OC(C)=CC3=NC2=O)ccc1OCCOc1ccccc1 | 10µM* | 6 | -9% | u | u | -4%[38.3 µM]
Cc1ccccc1-c1ccc(=O)n(CC(=O)Nc2ccc(N3CCOCC3)cc2)n1 | u | -3 | -2% | -5% | -1% | 8%[38.3 µM]
COc1ccc(/C=C2/N=C3CCCCCN3C2=O)cc1OC | -7%[46.1 µM] | 9 | -7% | -10% | 28µM* | 7%
COc1nccnc1NS(=O)(=O)c1ccc(NC(=S)NC(=O)c2cccc(F)c2)cc1 | -10% | x | -10% | -8% | u | -5%
CN1C(=O)C(O)(CC(=O)/C=C/C=C/c2ccccc2)c2ccccc21 (centres undefined) | 11% | x | 1% | u | 4% | -6%
O=C(O)c1ccc(CN2C(=O)CSC2=S)cc1 | -3%[46.1 µM] | 2 | -5% | -21% | 13µM* | -2%[38.3 µM]
N#Cc1nc(-c2ccco2)oc1NCCCN1CCOCC1 | 0%[46.1 µM] | -5 | 4% | u | u | 14%[38.3 µM]
O=C(CCl)Nc1ccc(-c2ccccc2)cc1 | -19% | x | x | x | 0.25µM* | 23%
Cc1ccc(S(=O)(=O)NNc2ccccc2)cc1 | -8%[46.1 µM] | 9 | 16µM* | 5µM* | 5.6µM* | -8%[38.3 µM]
Cc1ccc(C2CC(=O)N3CN(Cc4ccco4)CSC3=C2C#N)cc1 (centres undefined) | -9%[46.1 µM] | 4 | -22% | 16µM* | 11µM* | 3%[38.3 µM]
